Measurements taken from the supplement of paper PMC11732987, “Enantioselective OTUD7B fragment discovery through chemoproteomics screening and high-throughput optimisation” (Communications Chemistry, 2025).

Columns and labels:
Test in all cases: log2 ratio of Biotin-Ahx-Ub-VS probe labelling (fragment/DMSO); higher = less target engagement (more negative = stronger competition), active = hit call of the paper (q ≤ 0.05, log2 ratio ≤ -1)
Conditions in all cases: compound concentration: 200 uM; treatment time: 3 h
USP19 = target: T1, USP19 (UniProt O94966)
T1 sequence (whole entry): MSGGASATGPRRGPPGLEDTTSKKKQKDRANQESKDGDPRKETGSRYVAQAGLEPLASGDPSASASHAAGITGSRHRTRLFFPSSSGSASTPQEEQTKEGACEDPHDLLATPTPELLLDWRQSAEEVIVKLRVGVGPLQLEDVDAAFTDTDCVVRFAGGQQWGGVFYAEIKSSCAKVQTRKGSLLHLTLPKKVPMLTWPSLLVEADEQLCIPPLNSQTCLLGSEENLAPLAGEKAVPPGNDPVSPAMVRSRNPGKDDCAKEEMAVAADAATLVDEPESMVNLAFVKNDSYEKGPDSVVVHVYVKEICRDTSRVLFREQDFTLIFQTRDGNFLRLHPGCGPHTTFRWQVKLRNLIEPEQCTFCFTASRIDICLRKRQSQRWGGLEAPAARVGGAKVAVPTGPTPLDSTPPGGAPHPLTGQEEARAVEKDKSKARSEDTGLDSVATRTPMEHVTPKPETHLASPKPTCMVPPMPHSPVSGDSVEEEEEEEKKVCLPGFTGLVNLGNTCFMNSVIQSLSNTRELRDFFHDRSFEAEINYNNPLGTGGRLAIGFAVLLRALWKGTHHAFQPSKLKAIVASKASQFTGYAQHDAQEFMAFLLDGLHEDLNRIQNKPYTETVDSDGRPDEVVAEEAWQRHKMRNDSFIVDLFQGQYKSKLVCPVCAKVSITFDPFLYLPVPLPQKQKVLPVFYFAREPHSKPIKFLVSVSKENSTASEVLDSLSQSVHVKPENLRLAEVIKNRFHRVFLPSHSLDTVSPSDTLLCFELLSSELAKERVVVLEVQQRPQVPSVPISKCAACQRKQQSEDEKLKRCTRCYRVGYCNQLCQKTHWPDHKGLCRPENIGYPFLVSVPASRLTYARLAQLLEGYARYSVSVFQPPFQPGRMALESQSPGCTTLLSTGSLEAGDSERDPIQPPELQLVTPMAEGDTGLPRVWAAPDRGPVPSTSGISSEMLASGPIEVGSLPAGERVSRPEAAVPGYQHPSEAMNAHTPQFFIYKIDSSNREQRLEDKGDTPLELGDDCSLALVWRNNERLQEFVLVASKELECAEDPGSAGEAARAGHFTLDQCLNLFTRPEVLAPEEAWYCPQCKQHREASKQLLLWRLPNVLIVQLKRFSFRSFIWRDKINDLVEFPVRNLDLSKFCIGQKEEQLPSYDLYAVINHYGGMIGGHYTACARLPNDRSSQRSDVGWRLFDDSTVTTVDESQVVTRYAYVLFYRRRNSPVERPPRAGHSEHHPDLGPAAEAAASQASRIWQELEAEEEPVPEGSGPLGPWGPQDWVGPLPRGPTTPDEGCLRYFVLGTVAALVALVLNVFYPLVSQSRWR
Summary of the method: (§1)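 Each value is an average log2 ratio of fragment to vehicle, tested by unpaired t-test. The underlying Spectronaut label-free quantities were global-median-normalised, and only proteins with ≥2 unique peptides were included. Triplicate HEK293T lysate samples (495 µg) were exposed to fragment at 200 µM or vehicle for 3 h, then to Biotin-Ahx-Ub-VS at 0.5 µM final for 1 h, before NeutrAvidin enrichment of labelled DUBs, LysC and trypsin digestion, and diaPASEF LC-MS/MS.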

USP22 = target: T2, USP22 (UniProt Q9UPT9)
T2 sequence (whole entry): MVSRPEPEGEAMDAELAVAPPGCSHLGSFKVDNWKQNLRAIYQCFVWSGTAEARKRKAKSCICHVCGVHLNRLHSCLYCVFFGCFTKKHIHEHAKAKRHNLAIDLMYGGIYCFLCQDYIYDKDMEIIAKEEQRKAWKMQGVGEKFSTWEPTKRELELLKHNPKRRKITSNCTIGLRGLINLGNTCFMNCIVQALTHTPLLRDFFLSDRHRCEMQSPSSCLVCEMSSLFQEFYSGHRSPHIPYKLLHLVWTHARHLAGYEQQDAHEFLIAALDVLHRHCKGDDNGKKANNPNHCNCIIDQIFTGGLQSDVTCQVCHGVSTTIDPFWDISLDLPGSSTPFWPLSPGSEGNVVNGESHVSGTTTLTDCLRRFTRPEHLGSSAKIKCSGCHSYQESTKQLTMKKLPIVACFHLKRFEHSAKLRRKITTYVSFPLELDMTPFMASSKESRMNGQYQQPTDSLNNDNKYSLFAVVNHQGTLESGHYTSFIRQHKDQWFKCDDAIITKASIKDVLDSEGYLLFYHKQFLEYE
Summary of the method: as §1

USP24 = USP24 (UniProt Q9UPU5)
Summary of the method: as §1

USP25 = target: T3, USP25 (UniProt Q9UHP3)
T3 sequence (whole entry): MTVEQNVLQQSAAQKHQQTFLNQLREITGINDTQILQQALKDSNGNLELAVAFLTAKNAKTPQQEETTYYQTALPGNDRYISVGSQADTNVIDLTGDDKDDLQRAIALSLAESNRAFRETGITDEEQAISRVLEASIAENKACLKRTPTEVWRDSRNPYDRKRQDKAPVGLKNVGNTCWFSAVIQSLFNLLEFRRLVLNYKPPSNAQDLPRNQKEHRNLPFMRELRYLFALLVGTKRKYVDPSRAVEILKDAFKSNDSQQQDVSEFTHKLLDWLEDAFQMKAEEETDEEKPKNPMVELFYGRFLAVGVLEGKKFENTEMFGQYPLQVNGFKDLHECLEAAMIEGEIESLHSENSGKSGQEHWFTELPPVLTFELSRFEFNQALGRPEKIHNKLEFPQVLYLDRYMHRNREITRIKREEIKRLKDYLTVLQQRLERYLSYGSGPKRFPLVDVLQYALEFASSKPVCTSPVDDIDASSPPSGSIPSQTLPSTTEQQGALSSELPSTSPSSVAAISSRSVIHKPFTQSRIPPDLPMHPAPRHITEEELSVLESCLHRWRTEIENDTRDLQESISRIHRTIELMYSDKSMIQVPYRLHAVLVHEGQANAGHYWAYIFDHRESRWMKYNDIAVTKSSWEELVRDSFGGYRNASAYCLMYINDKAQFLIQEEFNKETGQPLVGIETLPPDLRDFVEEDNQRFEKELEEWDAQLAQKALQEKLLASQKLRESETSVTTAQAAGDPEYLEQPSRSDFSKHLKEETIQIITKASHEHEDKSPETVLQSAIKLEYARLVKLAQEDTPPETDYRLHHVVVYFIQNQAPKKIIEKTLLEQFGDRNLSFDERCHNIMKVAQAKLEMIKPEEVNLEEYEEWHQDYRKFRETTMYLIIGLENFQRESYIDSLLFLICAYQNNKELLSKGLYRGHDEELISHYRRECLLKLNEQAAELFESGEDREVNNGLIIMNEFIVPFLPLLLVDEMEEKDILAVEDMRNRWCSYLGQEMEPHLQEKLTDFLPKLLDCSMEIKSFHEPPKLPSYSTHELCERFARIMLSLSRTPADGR
Summary of the method: as §1

USP28 = target: T4, USP28 (UniProt Q96RU2)
T4 sequence (whole entry): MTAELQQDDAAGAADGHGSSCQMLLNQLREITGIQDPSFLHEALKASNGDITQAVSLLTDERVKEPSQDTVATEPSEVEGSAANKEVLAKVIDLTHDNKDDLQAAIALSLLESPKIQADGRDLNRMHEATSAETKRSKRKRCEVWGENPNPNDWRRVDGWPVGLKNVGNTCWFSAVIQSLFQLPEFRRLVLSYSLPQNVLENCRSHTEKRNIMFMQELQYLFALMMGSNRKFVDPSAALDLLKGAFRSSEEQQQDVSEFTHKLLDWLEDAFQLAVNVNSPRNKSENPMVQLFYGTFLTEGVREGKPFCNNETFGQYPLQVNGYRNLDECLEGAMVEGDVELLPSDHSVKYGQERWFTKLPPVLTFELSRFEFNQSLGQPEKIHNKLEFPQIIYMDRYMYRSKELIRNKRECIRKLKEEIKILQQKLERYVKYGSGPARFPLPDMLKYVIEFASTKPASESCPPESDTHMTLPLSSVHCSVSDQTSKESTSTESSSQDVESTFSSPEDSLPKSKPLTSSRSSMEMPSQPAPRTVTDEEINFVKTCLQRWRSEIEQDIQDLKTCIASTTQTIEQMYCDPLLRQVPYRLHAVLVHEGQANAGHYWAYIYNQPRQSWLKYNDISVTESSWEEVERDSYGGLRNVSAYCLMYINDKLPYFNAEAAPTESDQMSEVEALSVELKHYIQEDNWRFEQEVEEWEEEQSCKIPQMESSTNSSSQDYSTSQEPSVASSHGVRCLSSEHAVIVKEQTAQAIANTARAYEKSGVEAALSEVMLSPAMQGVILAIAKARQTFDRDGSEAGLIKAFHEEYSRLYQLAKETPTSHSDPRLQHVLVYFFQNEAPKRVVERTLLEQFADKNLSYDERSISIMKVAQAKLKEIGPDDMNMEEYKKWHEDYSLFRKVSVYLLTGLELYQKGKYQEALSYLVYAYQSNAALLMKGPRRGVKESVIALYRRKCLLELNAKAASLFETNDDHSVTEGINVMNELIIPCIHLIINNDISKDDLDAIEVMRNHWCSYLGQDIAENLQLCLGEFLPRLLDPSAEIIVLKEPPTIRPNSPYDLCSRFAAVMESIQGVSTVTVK
Summary of the method: as §1

Measured: log2 ratio of Biotin-Ahx-Ub-VS probe labelling

Chain of USP24 (Q9UPU5 whole entry): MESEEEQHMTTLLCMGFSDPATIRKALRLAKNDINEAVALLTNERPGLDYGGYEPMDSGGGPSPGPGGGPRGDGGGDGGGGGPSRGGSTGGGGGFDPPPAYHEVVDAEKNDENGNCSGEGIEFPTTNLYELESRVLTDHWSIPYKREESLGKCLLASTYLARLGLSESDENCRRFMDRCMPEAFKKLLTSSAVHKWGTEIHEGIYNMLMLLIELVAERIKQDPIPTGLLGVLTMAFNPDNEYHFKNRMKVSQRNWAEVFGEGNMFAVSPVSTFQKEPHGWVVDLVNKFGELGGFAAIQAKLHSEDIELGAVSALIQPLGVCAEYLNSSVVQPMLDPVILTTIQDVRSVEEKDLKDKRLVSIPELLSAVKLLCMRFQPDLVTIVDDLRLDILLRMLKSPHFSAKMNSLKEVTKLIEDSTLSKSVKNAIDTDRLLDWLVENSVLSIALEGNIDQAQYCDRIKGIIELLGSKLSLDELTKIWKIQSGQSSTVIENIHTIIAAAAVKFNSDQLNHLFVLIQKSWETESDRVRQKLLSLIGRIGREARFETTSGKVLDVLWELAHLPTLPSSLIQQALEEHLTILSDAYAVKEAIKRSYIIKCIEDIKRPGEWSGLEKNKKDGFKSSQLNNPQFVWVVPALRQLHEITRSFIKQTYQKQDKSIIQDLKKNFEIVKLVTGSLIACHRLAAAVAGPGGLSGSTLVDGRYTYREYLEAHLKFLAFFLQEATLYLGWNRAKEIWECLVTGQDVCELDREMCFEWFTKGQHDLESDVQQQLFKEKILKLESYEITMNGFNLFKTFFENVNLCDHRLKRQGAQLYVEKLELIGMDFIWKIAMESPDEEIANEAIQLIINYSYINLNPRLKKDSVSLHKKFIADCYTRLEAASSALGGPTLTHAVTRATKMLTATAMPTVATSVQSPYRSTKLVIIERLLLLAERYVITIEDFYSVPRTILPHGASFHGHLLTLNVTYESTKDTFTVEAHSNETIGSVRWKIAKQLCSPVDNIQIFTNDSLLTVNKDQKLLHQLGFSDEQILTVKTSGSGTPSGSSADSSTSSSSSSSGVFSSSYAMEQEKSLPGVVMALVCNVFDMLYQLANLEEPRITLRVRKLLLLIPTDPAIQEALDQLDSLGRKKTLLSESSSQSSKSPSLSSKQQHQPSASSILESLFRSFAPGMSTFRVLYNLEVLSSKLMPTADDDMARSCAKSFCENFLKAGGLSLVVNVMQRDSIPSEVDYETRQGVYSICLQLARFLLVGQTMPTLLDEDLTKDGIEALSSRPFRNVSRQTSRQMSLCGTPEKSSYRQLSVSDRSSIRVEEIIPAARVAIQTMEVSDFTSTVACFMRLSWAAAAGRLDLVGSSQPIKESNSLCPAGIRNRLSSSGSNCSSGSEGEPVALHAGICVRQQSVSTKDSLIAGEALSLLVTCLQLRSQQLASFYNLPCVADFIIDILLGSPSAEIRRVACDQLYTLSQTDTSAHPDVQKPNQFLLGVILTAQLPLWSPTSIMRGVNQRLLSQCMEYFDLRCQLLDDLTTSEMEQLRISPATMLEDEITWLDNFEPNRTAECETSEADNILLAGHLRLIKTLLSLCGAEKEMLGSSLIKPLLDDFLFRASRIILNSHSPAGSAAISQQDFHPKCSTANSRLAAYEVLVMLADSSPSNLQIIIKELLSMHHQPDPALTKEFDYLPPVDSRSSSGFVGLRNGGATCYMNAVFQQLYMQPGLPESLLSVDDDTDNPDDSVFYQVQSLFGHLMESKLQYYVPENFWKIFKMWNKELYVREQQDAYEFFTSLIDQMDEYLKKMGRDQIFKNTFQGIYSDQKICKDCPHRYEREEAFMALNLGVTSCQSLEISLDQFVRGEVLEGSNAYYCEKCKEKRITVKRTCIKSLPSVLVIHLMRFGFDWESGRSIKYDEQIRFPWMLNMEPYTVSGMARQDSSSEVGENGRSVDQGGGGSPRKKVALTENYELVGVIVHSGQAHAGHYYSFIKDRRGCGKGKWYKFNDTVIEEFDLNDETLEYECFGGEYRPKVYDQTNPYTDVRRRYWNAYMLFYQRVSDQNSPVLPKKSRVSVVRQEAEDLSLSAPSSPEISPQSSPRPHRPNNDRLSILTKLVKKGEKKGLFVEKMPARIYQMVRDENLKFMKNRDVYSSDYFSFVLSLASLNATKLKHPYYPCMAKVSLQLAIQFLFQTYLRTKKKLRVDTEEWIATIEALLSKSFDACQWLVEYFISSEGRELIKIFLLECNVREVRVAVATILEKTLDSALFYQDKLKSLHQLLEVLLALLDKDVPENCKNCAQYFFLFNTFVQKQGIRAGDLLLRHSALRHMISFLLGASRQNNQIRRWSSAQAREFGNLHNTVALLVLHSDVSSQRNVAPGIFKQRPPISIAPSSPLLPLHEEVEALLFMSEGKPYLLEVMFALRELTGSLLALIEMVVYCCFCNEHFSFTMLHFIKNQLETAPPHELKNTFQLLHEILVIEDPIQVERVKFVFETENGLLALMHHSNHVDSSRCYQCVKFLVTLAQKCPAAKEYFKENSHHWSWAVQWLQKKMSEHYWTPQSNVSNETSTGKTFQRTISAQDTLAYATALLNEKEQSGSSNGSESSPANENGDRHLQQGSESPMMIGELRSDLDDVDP

O=C(CCl)Nc1cc(Cl)ccc1C(=O)O
inactive: USP19 -0.0222 | USP22 0.0608 | USP24 -0.0569 | USP25 0.269 | USP28 -0.0169
